Assay results from PubChem BioAssay.
Potency and affinity values are given separately. Results filed as inconclusive are left out. Active and inactive are the calls of the source.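 How the source made its calls, unless noted: active means falling signal with fitted half-maximal potency no higher than twice the top valid tested dose; inconclusive means poor fit quality, or flat fit spanning -70% to -30%; inactive means potency over limit, rising signal, or flat fit inside 30%.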

Key:
[1] = fungal growth arrest, C. neoformans – Alamar Blue, cherry-picks, dose response (AID 686998); details: Cryptococcus neoformans growth, 24 h; series mostly up to 35 µM
[2] = C. neoformans lysis by adenylate kinase leakage – AK release luminescence, cherry-picks, dose response (AID 687000;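 active means fitted dose curve reaches 40% lysis signal rise at or below the highest valid concentration tested for that sample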;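 further: luminescent detection of adenylate kinase leaking from lysed yeast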); details: 4 h, 100% = twice the neutral-control signal; series mostly up to 15 µM
[3] = viability loss in HepG2 hepatoma cells – cell-based, cherry-picks, set 2, cytotoxicity control, dose response (AID 687002;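 active means a dose-response fit showing signal loss, with half-maximal concentration no higher than twice the top tested dose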); details: ATP luminescence (CellTiter-Glo), 48 h; series mostly up to 26 µM

Measured: outcome

CCCNC(=O)N1[C@@H](CO)[C@@H](c2ccc(-c3ccccc3)cc2)[C@@H]1CNC(C)=O
inactive: all assays above

CCC(=O)N(C)C[C@H]1Oc2cc(C#CC(C)(C)O)ccc2S(=O)(=O)N([C@H](C)CO)C[C@@H]1C
inactive: all assays above

CC(C)(C)c1ccc(OCC(=O)NC(c2ccccc2)c2ccccc2)cc1
inactive: all assays above

C[C@H]1CN([C@@H](C)CO)S(=O)(=O)c2ccc(C#Cc3cccc(F)c3)cc2O[C@@H]1CN(C)C
inactive: all assays above

Cc1ccc(NC(=O)[C@H](C)NC(=O)C2CCN(C(=O)[C@@H](N)CC(C)C)CC2)cc1
inactive: all assays above

C[C@@H]1CCCCO[C@@H](CN(C)Cc2ccc3c(c2)OCO3)[C@@H](C)CN([C@H](C)CO)C(=O)c2cc(NS(=O)(=O)c3ccc(F)cc3)ccc2O1
inactive: all assays above
